Measurements taken from PubChem BioAssay (Tox21).
Records with an inconclusive call do not appear. Calls of active or inactive are those of the source. Unless noted, the call rests on the fitted dose curve; in most records, active means well fitted curve in the direction sought with a large enough effect in the repeat runs; inconclusive means weak or mixed curves; inactive means no such curve, though single readings can be large; an effect the other way counts as inactive or inconclusive.

Tests used:
[1] = qHTS assay to identify small molecule antagonists of the estrogen related receptor (ERR) signaling pathway from Tox21 library - cell viability counter screen (AID 1224834); further: nearly all actives have a fitted effect of over 30% in size
Summary of the method: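 ERR reporter cells, 2,000 per well, rested 6 h, then exposed to compound in DMSO for 17.5 hours at 37 C. Viability read as fluorescence after 30 min with CellTiter-Fluor.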

[2] = molecular target: Luciferin 4-monooxygenase (Photinus pyralis) (UniProt P08659); assay: qHTS assay to identify small molecule inhibitors of firefly luciferase (AID 1224835); further: series mostly up to about 120 µM; nearly all actives have a fitted effect of over 25% in size
Luciferin 4-monooxygenase (Photinus pyralis), sequence (P08659 whole entry, looked up): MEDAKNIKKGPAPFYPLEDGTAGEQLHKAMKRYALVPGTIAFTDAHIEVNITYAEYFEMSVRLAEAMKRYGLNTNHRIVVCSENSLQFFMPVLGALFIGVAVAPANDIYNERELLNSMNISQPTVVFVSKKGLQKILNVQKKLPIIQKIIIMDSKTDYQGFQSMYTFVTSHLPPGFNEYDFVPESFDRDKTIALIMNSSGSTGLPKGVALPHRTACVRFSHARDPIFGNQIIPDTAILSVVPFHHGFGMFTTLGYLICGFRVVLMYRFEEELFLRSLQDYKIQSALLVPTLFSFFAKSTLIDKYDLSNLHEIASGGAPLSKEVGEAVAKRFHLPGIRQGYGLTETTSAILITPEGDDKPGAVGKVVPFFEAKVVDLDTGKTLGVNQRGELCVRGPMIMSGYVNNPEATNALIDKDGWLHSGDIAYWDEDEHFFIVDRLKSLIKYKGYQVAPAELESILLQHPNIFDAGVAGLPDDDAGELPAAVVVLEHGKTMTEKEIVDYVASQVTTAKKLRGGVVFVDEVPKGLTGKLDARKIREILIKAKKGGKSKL
Summary of the method: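 Quantitative HTS format; KM concentrations of both substrates. Purified P. pyralis FLuc activity quantified from luminescence images.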

[3] = qHTS assay to identify small molecule agonists of the constitutive androstane receptor (CAR) signaling pathway - cell viability counter screen (AID 1224836); further: series mostly up to about 92 µM; nearly all actives have a fitted effect of over 45% in size
Summary of the method: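 Using CellTiter-Fluor, viability of HepG2 cells harbouring hCAR and CYP2B6-2.2kb was measured following 23 h incubation with a 15-concentration compound series plus PK11195 (0.75 uM final).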

[4] = qHTS assay to identify small molecule antagonists of the constitutive androstane receptor (CAR) signaling pathway - cell viability counter screen (AID 1224837); further: series mostly up to about 92 µM; nearly all actives have a fitted effect of over 45% in size
Summary of the method: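 HepG2 cells stably carrying hCAR and CYP2B6-2.2kb reporter, stimulated with 50 nM CITCO and compounds at 15 concentrations for 23 h at 37 C. Viability measured by CellTiter-Fluor fluorescence.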

[5] = molecular target: Nuclear receptor subfamily 1 group I member 3 (Homo sapiens) (UniProt Q14994); assay: qHTS assay to identify small molecule antagonists of the constitutive androstane receptor (CAR) signaling pathway (AID 1224838); further: nearly all actives have a fitted effect of over 40% in size
Nuclear receptor subfamily 1 group I member 3 (Homo sapiens), sequence (Q14994 whole entry, looked up): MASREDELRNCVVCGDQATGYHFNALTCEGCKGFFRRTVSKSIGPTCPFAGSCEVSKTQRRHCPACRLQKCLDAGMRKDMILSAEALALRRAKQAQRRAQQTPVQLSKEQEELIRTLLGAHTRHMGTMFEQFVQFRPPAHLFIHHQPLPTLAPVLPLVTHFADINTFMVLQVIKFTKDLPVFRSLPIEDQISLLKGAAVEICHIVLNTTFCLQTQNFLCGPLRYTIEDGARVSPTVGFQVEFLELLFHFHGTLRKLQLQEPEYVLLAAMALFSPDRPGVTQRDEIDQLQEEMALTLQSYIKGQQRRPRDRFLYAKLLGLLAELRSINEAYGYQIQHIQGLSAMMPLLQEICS
Summary of the method: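 HepG2 cells stably carrying hCAR and a CYP2B6-2.2kb luciferase reporter, seeded 4 hrs before compound (15 concentrations). Stimulated with 50 nM CITCO for 24 hr at 37 C. ONE-Glo luminescence read after 30 min at room temperature.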

[6] = molecular target: Nuclear receptor subfamily 1 group I member 3 (Homo sapiens) (UniProt Q14994); assay: qHTS assay to identify small molecule agonists of the constitutive androstane receptor (CAR) signaling pathway (AID 1224839); further: series mostly up to about 92 µM; nearly all actives have a fitted effect of over 15% in size
Summary of the method: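 Double-stable HepG2 cells (hCAR, CYP2B6-2.2kb) seeded 4 h before compound addition. Exposure 24 h with 0.75 uM PK11195 final. Luciferase detected by ONE-Glo.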

[7] = molecular target: Thyrotropin receptor (Homo sapiens) (UniProt P16473); assay: qHTS assay to identify small molecule agonists of the thyroid stimulating hormone receptor (TSHR) signaling pathway (AID 1224843; calls by dose curve; further: nearly all actives have a fitted effect of over 45% in size)
Thyrotropin receptor (Homo sapiens), sequence (P16473 whole entry, looked up): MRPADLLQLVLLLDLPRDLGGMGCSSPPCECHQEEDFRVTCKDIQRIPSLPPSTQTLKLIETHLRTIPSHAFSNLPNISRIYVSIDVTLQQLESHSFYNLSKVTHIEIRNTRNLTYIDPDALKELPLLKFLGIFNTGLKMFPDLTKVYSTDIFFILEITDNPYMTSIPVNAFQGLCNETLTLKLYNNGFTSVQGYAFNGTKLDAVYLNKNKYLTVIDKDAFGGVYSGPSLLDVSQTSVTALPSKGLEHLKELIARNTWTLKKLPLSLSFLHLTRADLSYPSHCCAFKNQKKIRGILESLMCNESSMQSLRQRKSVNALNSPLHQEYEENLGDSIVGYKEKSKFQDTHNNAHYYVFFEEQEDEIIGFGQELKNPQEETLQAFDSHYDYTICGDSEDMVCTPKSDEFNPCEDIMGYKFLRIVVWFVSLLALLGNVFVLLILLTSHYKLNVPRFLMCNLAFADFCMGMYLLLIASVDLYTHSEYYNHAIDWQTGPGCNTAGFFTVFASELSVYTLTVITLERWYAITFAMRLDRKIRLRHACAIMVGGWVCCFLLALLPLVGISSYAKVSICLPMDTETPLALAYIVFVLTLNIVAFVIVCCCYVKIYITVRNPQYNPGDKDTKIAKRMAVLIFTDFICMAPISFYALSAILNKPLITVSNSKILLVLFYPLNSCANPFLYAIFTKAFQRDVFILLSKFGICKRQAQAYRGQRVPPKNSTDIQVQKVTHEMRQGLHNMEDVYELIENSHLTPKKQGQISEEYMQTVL
Summary of the method: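 Cell line HEK293 with TSHR; density 800/well. Exposure 30 min RT. Readout HTRF cAMP (cAMP-d2/anti-cAMP-cryptate), 1 h RT before reading.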

[8] = qHTS assay to identify small molecule agonists of the hypoxia (HIF-1) signaling pathway - cell viability counter screen (AID 1224844; calls by dose curve; further: nearly all actives have a fitted effect of over 50% in size)
Summary of the method: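 HRE-bla ME-180 cells, 2,000/well in 0.5% dialyzed FBS medium, treated 17 h at 37C with compounds. Viability read in the same wells as the bla reporter, by CellTiter-Glo luminescence after 30 min at room temperature.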

[9] = qHTS assay to identify small molecule agonists of H2AX (AID 1224845; active means well fitted activation curve with a large enough effect in the signal ratio in the repeat runs, not every such curve was filed as active; the % refers to the signal ratio; further: potency means the concentration at half of the fitted maximal effect)
Summary of the method: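 Wild-type CHO-K1 cells plated overnight, then exposed 3 hr at 37C to compounds at 15 concentrations (0.76% DMSO). Lysed, then HTRF anti-pH2AX(S139)-cryptate/anti-H2AX-d2 detection after 24 hr at room temperature; emissions 665 and 620 nm.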

[10] = qHTS assay to identify small molecule agonists of the hypoxia (HIF-1) signaling pathway (AID 1224846; active means well fitted activation curve with a large enough effect in the signal ratio in the repeat runs, not every such curve was filed as active; the % refers to the signal ratio)
Summary of the method: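 HRE-bla ME-180 beta-lactamase reporter cells in medium with 0.5% dialyzed FBS, pre-incubated 5 h then exposed to compounds 17 h at 37C, 5% CO2; reporter induction read with CCF4-AM FRET substrate.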

[11] = qHTS assay to identify small molecule agonists of H2AX - cell viability counter screen (AID 1224847; calls by dose curve; further: top concentration of the series differs between compounds; nearly all actives have a fitted effect of over 30% in size)
Summary of the method: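 Quantitative HTS viability measurement: CHO-K1 wild-type cells in serum (10% FBS) medium, short 3 hr drug exposure at 37C with 0.76% DMSO, CellTiter-Glo luminescent detection.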

[12] = qHTS RealTime-Glo MT Cell Viability Assay in HepG2 cells - 24 hour (AID 1224867); further: nearly all actives have a fitted effect of over 50% in size
Summary of the method: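 Cells + NanoLuc/prosubstrate dispensed (600 cells/well) → 5 h at 37 C/5% CO2 → compounds in DMSO transferred → 40 h incubation at 37 C, luminescence read at 0, 8, 16, 24, 32, 40 h.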

[13] = A CellTox Green Cytotoxicity Assay to monitor cytotoxicity in HEK293 cells - 0 hour (AID 1224869); further: nearly all actives have a fitted effect of over 50% in size
Summary of the method: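 HEK293 cells, 600/well, were preincubated 5 hours and then exposed to compounds at 37 C for up to 40 hours. A cell-impermeant cyanine dye staining dead-cell DNA was read by fluorescence at 0, 8, 16, 24, 32 and 40 h time points.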

[14] = qHTS RealTime-Glo MT Cell Viability Assay in HepG2 cells - 40 hour (AID 1224870); further: nearly all actives have a fitted effect of over 50% in size
Summary of the method: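 HepG2 cells mixed with RealTime-Glo MT reagents (NanoLuc plus cell-permeant prosubstrate) were seeded at 600 cells/well, incubated 5 h at 37 C/5% CO2, then pinned with compounds in DMSO; nonlytic luminescence tracked viability during 40 h treatment.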

[15] = qHTS assay to identify small molecule antagonists of the estrogen related receptor signaling pathway with the pleiotropic PPARgamma coactivator (PGC) from Tox21 10K library - cell viability counter screen (AID 1224840; active means well fitted cell-killing curve with a large enough effect in the repeat runs, not every such curve was filed as active; further: nearly all actives have a fitted effect of over 40% in size)
Summary of the method: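 PGC/ERR cells (2,000/well) plated 6 h, then compound-treated for 17.5 h at 37 C. Viability measured by CellTiter-Fluor fluorescence after 30 min at 37 C, multiplexed with the pathway assay.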

[16] = qHTS RealTime-Glo MT Cell Viability Assay in HEK293 cells - 32 hour (AID 1224868)
Summary of the method: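 Tox21 10K qHTS, HEK293, 600 cells/well, RealTime-Glo reagent co-dispensed with cells; 5 h preincubation, compound by pintool, 37 C, luminescence at 0–40 h.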

[17] = qHTS assay to identify small molecule antagonists of the estrogen related receptor signaling pathway with the pleiotropic PPARgamma coactivator (PGC) from Tox21 10K library (AID 1224841; call rule not given here; further: potency means the concentration at half of the fitted maximal effect; on activity, negative = inhibition: series mostly up to about 92 µM)
Summary of the method: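 PGC/ERR cell line, 2,000 cells/well, pre-incubated 6 hours at 37 C, then exposed to compounds for 18 hours at 37 C; luciferase read with One-Glo luminescence after 30 min at room temperature.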

[18] = qHTS assay to identify small molecule agonists of the estrogen related receptor signaling pathway with the pleiotropic PPARgamma coactivator (PGC) from Tox21 10K library (AID 1224842); further: nearly all actives have a fitted effect of over 15% in size
Summary of the method: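 PGC/ERR reporter cells (NTP line) were seeded 2,000 per well, rested 6 h at 37 C/5% CO2, then pin-dosed with compounds in DMSO for 18 h at 37 C; luciferase read by One-Glo luminescence after 30 min at room temperature.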

[19] = qHTS assay to identify small molecule antagonists of the estrogen related receptor (ERR) signaling pathway from Tox21 library (AID 1224848); further: nearly all actives have a fitted effect of over 50% in size
Summary of the method: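 Screening used an ERR reporter line supplied by NTP, exposed for 18 h at 37 C to library compounds delivered in DMSO. Signal was luciferase luminescence developed with ONE-Glo at room temperature for 30 min.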

[20] = qHTS assay to identify small molecule agonists of the estrogen related receptor (ERR) signaling pathway from Tox21 library (AID 1224849; calls by dose curve; further: nearly all actives have a fitted effect of over 15% in size)
Summary of the method: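 ERR reporter cells (NTP line) pre-incubated 6 hours at 37 C, then exposed to compounds for 18 hours at 37 C. ONE-Glo luciferase luminescence was read after 30 minutes at room temperature.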
On the % scale 0 is the no-effect control and ±100 the full control effect.

CCCCN(CCC(=O)OCC)C(C)=O
inactive: Potency [1] | Potency [2] | outcome [3] | outcome [4] | Potency [5] | Potency [6] | Potency [7] | Potency [8] | Potency [9] | outcome [10] | outcome [11] | outcome [12] | outcome [13] | Potency [14]

CC1=CCC(O)(C(C)C)CC1 (stereo not drawn)
inactive: Potency [1] | Potency [2] | outcome [3] | outcome [4] | Potency [5] | Potency [6] | outcome [15] | Potency [7] | Potency [8] | Potency [9] | outcome [11] | outcome [12] | Potency [16] | outcome [13] | Potency [14]

Cc1cccc(C)c1NC(=O)CC12CCCN1CCC2
inactive: Potency [1] | Potency [2] | outcome [3] | outcome [4] | Potency [5] | Potency [6] | Potency [17] | Potency [18] | Potency [7] | Potency [8] | Potency [9] | outcome [10] | outcome [11] | Potency [19] | outcome [20] | outcome [12] | Potency [16] | outcome [13] | Potency [14]

CCCCOC(=O)CCC(C)=O
inactive: Potency [1] | Potency [2] | outcome [3] | outcome [4] | Potency [5] | Potency [6] | outcome [15] | Potency [7] | Potency [8] | Potency [9] | outcome [10] | outcome [12] | Potency [16] | outcome [13] | Potency [14]

Cc1cc(C)c(N=Nc2c(O)c(S(=O)(=O)O)cc3cc(S(=O)(=O)O)ccc23)cc1C
inactive: viability change, negative = cytotoxic [1] -4.92% [at 8.39 µM] | activity change, negative = inhibition [2] -6.78% [at 10.5 µM] | viability change, negative = cytotoxic [3] -15.6% [at 8.39 µM] | activity change, negative = cytotoxicity [4] 0.232% [at 8.39 µM] | activity, negative = inhibition [5] -3.25% [at 8.39 µM] | activation [6] 7.37% [at 8.39 µM] | activation [18] -8.18% [at 8.39 µM] | activity change, negative = cytotoxicity [8] -6.32% [at 6.97 µM] | activation (H2AX phosphorylation) [9] 1.25% [at 14 µM] | activation [10] -0.827% [at 7.01 µM] | activity change, negative = cytotoxicity [11] -10.4% [at 14 µM] | activity, negative = inhibition [19] -9.99% [at 8.39 µM] | activity change, positive = activation [20] -5.16% [at 8.39 µM] | activity change, negative = cytotoxicity [12] -1.15% [at 6.97 µM] | cytotoxicity [13] 0.859% [at 6.97 µM] | activity change, negative = cytotoxic [14] -8.96% [at 6.97 µM]
active: Potency [17] 959 nM

Cc1nc2ccc(CN(C)c3ccc(C(=O)N[C@@H](CCC(=O)O)C(=O)O)s3)cc2c(=O)[nH]1
active: Potency [9] 619 nM
inactive: Potency [1] | Potency [2] | outcome [3] | outcome [4] | Potency [5] | Potency [6] | outcome [15] | Potency [8] | outcome [10] | outcome [11] | outcome [12] | outcome [13] | Potency [14]

CC(C)=CCC/C(C)=C/C#N
inactive: Potency [1] | Potency [2] | outcome [3] | outcome [4] | Potency [5] | Potency [6] | outcome [15] | Potency [7] | Potency [8] | Potency [9] | outcome [10] | outcome [11] | Potency [16] | outcome [13] | Potency [14]

C[N+](C)(C)CCCCCCCCCC[N+](C)(C)C
inactive: Potency [1] | Potency [2] | outcome [3] | outcome [4] | Potency [5] | Potency [6] | Potency [7] | Potency [8] | Potency [9] | outcome [11] | outcome [12] | Potency [16] | outcome [13] | Potency [14]
